Data taken from PubChem BioAssay (EPA / NIEHS).
Records with an inconclusive call do not appear. Activity calls are given as the source filed them. How the source made its calls, unless noted: active means hit-call score of the fitted dose curve at least 0.9, where 1 is the maximum; inconclusive means response in the unintended direction; inactive means score below 0.9.

Key:
[1] = CCTE_Padilla_ZF_144hpf_TERATOSCORE: (Legacy) CCTE's 144 Hour Post-fertilization zebrafish Assay Teratoscore, Padilla Lab (AID 2283679; active means hit-call score of the fitted dose curve at least 0.9, where 1 is the maximum; inactive means score below 0.9;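 on AC50: zebrafish embryos with chorions exposed by immersion from 6-8 hpf to 5 dpf with daily renewal; teratogenicity score from eye scoring of death hatching and malformations at 144 hpf; higher score means more developmental defects relative to DMSO baseline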)
Summary of the method: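 Larvae scored by eye at 144 hpf for death, hatching and malformations after a day in clean Hanks'. Before that, daily-renewed exposure at 80 uM (0.4% DMSO, 26C) from roughly 6-8 hpf through 5 dpf, 4 embryos per chemical.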

[2] = read-out: ABC Transporter (ABCB1), ABCB1 (gene 5243); test: CLD_ABCB1_24hr: CellzDirect (CLD) Gene Expression Assay for ABC Transporter (ABCB1) at 24 hours (AID 2283684)
Summary of the method: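 ABCB1 mRNA induction versus 0.2% DMSO vehicle was read by qNPA chemiluminescence at 24 h. Cultured human hepatocytes from two donor preparations received daily fresh dosing, and phase-contrast cytotoxicity calls were annotated alongside the data.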

[3] = read-out: Cytochrome P450 2B6 (Homo sapiens) (UniProt P20813); test: CLD_CYP2B6_24hr: CellzDirect (CLD) Gene Expression Assay for xenobiotic metabolism (CYP2B6) at 24 hours (AID 2283686)
Summary of the method: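 qNPA chemiluminescent measurement of mRNA at 24 hours in human primary hepatocyte cultures from two donor preparations, with daily fresh dosing and 0.2% DMSO vehicle as baseline. Morphology-based cytotoxicity flagged yes/no.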

[4] = read-out: glucuronosyltransferase (UGT1A1), UGT1A1 (gene 54658); test: CLD_UGT1A1_24hr: CellzDirect (CLD) Gene Expression Assay for glucuronosyltransferase (UGT1A1) at 24 hours (AID 2283696)
Summary of the method: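 UGT1A1 transcript induction was measured by quantitative nuclease protection assay (chemiluminescence) in human hepatocyte cultures 24 h after daily fresh dosing, with 0.2% DMSO as vehicle and baseline.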

[5] = read-out: Cytochrome P450 3A4 (Homo sapiens) (UniProt P08684); test: CLD_CYP3A4_48hr: CellzDirect (CLD) Gene Expression Assay for xenobiotic metabolism (CYP3A4) at 48 hours (AID 2283698)
Summary of the method: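 CYP3A4 induction read by qNPA chemiluminescence after 48 h, with fresh dosing solutions on consecutive days, in cultured human hepatocytes (two donors). Vehicle 0.2% DMSO as baseline; microscopy-based cytotoxicity annotated yes/no alongside data.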

[6] = read-out: Cytochrome P450 2C19 (Homo sapiens) (UniProt P33261); test: CLD_CYP2C19_48hr: CellzDirect (CLD) Gene Expression Assay for xenobiotic metabolism (CYP2C19) at 48 hours (AID 2283700);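 further: fitted upward so actives raise CYP2C19 mRNA above the 0.2% DMSO vehicle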
Summary of the method: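 CYP2C19 mRNA induction read by chemiluminescent quantitative nuclease protection assay after 48 h, with fresh compound added daily for two days to cultured human liver hepatocytes. Activity fitted upward against 0.2% DMSO vehicle.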

[7] = read-out: Cytochrome P450 3A4 (Homo sapiens) (UniProt P08684); test: CLD_CYP3A4_24hr: CellzDirect (CLD) Gene Expression Assay for xenobiotic metabolism (CYP3A4) at 24 hours (AID 2283689)
Summary of the method: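 CYP3A4 mRNA induction read by quantitative nuclease protection (chemiluminescence) 24 hr after dosing. Cultured human hepatocytes (two donor preparations) treated daily, vehicle 0.2% DMSO; phase-contrast morphology annotates cytotoxicity.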

[8] = read-out: Glyceraldehyde-3-phosphate dehydrogenase (Homo sapiens) (UniProt P04406); test: CLD_GAPDH_24hr: CellzDirect (CLD) Gene Expression Assay for Baseline Control (Glyceraldehyde 3-phosphate dehydrogenase) at 24 hours (AID 2283692)
Summary of the method: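 GAPDH baseline-control readout: qNPA chemiluminescent mRNA signal in human primary hepatocytes harvested 24 h after daily dosing, normalised to 0.2% DMSO with positive fitting direction; cytotoxicity annotated by phase-contrast morphology.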

[9] = read-out: Cytochrome P450 2B6 (Homo sapiens) (UniProt P20813); test: CLD_CYP2B6_48hr: CellzDirect (CLD) Gene Expression Assay for xenobiotic metabolism (CYP2B6) at 48 hours (AID 2283699);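 further: actives raise transcript level above DMSO so potency reflects induction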
Summary of the method: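 CYP2B6 transcript induction, read by quantitative nuclease protection (S1 digestion, chemiluminescent detection) 48 h after dosing, is fitted upward against 0.2% DMSO. Cultured human liver primary cells, two donor preparations, received fresh chemical daily over multiple concentrations.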

[10] = read-out: Cytochrome P450 2C19 (Homo sapiens) (UniProt P33261); test: CLD_CYP2C19_24hr: CellzDirect (CLD) Gene Expression Assay for xenobiotic metabolism (CYP2C19) at 24 hours (AID 2283687);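 further: activity means mRNA induction above DMSO vehicle baseline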
Summary of the method: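 CYP2C19 mRNA was quantified by qNPA chemiluminescence after 24 h of daily dosing of cultured human primary hepatocytes from two donors; vehicle was 0.2% DMSO, and increases over DMSO baseline were fitted.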

[11] = read-out: xenobiotic metabolism (CYP1A2), CYP1A2 (gene 1544); test: CLD_CYP1A2_24hr: CellzDirect (CLD) Gene Expression Assay for xenobiotic metabolism (CYP1A2) at 24 hours (AID 2283683)
Summary of the method: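 CYP1A2 mRNA induction measured by quantitative nuclease protection (chemiluminescent) in human primary hepatocytes 24 h after multi-concentration chemical dosing with daily fresh solutions. DMSO (0.2%) baseline; positive-direction fitting; morphology-based cytotoxicity noted.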

[12] = read-out: ABC Transporter (ABCB1), ABCB1 (gene 5243); test: CLD_ABCB1_48hr: CellzDirect (CLD) Gene Expression Assay for ABC Transporter (ABCB1) at 48 hours (AID 2283695)
Summary of the method: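 ABCB1 mRNA was measured by quantitative nuclease protection assay (chemiluminescence) 48 h after dosing. Human hepatocyte cultures from two separate donors received fresh dosing solutions daily for two days, with 0.2% DMSO as vehicle. Positive-direction fit against DMSO.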

[13] = read-out: organic anion transporter (SLCO1B1), SLCO1B1 (gene 10599); test: CLD_SLCO1B1_24hr: CellzDirect (CLD) Gene Expression Assay for organic anion transporter (SLCO1B1) at 24 hours (AID 2283690)
Summary of the method: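 SLCO1B1 mRNA induction read at 24 h by quantitative nuclease protection assay (chemiluminescence), analyzed against DMSO baseline. Human hepatocyte cultures from separate donors received fresh dosing solutions daily; vehicle 0.2% DMSO; cytotoxicity flagged by phase-contrast morphology.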

[14] = read-out: Glyceraldehyde-3-phosphate dehydrogenase (Homo sapiens) (UniProt P04406); test: CLD_GAPDH_6hr: CellzDirect (CLD) Gene Expression Assay for Baseline Control (Glyceraldehyde 3-phosphate dehydrogenase) at 6 hours (AID 2283681);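 further: active means increased signal relative to DMSO vehicle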
Summary of the method: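 GAPDH baseline-control readout from qNPA (S1 nuclease digestion, probe hybridization, chemiluminescence) in lysates of cultured human hepatocytes harvested 6 h post-dosing. Chemicals tested at multiple concentrations versus 0.2% DMSO vehicle; microscopy-based cytotoxicity flagged yes/no.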

[15] = read-out: sulfotransferase (SULT2A), SULT2A1 (gene 6822); test: CLD_SULT2A_24hr: CellzDirect (CLD) Gene Expression Assay for sulfotransferase (SULT2A) at 24 hours (AID 2283694)
Summary of the method: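 mRNA is measured by qNPA: probe hybridisation, S1 nuclease digestion, chemiluminescence, in lysates from human primary hepatocytes harvested 24 h after daily dosing. Vehicle was 0.2% DMSO. Phase-contrast microscopy flagged cytotoxicity (yes/no).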

[16] = read-out: Cytochrome P450 2C9 (Homo sapiens) (UniProt P11712); test: CLD_CYP2C9_24hr: CellzDirect (CLD) Gene Expression Assay for xenobiotic metabolism (CYP2C9) at 24 hours (AID 2283688)
Summary of the method: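 Induction of CYP2C9 mRNA was quantified by quantitative nuclease protection assay (chemiluminescence), gain of signal versus 0.2% DMSO vehicle, 24 h after dosing. Human primary hepatocytes (two donors) received fresh chemical daily at multiple concentrations; morphology-based cytotoxicity flagged yes/no.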

Measured: AC50

Cytochrome P450 3A4 (Homo sapiens), sequence (P08684 whole entry, looked up): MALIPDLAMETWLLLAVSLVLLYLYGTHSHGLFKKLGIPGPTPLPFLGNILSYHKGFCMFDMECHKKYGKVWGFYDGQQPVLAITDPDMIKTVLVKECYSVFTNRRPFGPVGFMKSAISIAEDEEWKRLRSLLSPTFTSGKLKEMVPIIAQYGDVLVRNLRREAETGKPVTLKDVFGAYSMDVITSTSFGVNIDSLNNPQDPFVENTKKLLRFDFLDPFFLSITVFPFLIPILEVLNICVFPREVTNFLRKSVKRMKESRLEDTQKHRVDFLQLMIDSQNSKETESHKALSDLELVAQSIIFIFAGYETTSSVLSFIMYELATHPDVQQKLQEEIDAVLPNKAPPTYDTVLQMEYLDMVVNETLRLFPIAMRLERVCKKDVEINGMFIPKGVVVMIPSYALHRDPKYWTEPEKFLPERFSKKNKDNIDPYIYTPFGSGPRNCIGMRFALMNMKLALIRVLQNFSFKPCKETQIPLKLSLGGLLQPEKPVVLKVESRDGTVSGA
Glyceraldehyde-3-phosphate dehydrogenase (Homo sapiens), sequence (P04406 whole entry, looked up): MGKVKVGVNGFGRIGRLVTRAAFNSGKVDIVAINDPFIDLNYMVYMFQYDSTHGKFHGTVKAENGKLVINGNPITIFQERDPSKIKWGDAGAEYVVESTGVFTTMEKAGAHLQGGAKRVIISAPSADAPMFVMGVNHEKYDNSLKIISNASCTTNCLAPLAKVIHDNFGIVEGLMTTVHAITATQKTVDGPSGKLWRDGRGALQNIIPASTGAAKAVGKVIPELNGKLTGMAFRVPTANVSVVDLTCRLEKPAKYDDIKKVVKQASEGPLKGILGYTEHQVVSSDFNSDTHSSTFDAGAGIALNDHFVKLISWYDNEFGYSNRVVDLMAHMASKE
Cytochrome P450 2C19 (Homo sapiens), sequence (P33261 whole entry, looked up): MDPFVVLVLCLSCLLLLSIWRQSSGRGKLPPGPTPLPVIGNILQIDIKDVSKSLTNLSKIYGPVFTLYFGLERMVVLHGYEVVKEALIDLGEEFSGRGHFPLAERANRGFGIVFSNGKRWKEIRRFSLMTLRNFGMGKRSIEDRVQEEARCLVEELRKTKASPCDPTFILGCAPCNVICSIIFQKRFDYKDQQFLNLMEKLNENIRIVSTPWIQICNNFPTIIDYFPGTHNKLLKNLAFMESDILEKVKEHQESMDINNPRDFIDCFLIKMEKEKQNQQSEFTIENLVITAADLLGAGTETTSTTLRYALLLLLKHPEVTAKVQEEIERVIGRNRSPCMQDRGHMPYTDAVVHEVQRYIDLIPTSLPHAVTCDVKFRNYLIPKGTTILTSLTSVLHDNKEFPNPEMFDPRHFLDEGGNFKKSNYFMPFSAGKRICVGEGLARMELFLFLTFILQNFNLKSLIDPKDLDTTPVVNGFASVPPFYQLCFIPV

CC1(C)C(C(=O)OC(C#N)c2cccc(Oc3ccccc3)c2)C1(C)C (stereo not drawn)
inactive: [2] | [6]
active: [1] 1.44 µM | [3] 4.44 µM | [4] 5.68 µM | [5] 20 µM

CCCCC(O)(Cn1cncn1)c1ccc(Cl)cc1Cl (stereo not drawn)
inactive: [4]
active: [1] 36.5 µM | [3] 1.9 µM | [7] 1.13 µM | [5] 1.89 µM

Nc1cnn(-c2ccccc2)c(=O)c1Cl
inactive: [1] | [8] | [4] | [5] | [6]

Cc1cc(C)nc(Nc2ccccc2)n1
active: [3] 1.9 µM | [9] 1.61 µM
inactive: [1] | [4] | [5]

Cc1nc(N(C)C)nc(OC(=O)N(C)C)c1C
inactive: [1] | [10] | [4] | [5] | [6]
active: [9] 5.26 µM

CCC(C)n1c(=O)[nH]c(C)c(Br)c1=O (stereo not drawn)
active: [11] 7.45 µM
inactive: [1] | [7] | [5]

CCOP(=S)(OCC)Oc1nc(Cl)n(C(C)C)n1
inactive: [12]
active: [1] 57.2 µM | [3] 0.383 µM | [4] 0.652 µM | [5] 2.52 µM | [9] 0.427 µM

O=C(Nc1ccccc1-c1ccc(Cl)cc1)c1cccnc1Cl
inactive: [4]
active: [1] 3.12 µM

Cc1c(COC(=O)[C@@H]2[C@H](/C=C(\Cl)C(F)(F)F)C2(C)C)cccc1-c1ccccc1
inactive: [10] | [13]
active: [1] 0.623 µM | [7] 6.84 µM | [4] 20 µM | [5] 4.01 µM

N#Cc1c(Cl)cccc1Cl
inactive: [1] | [14] | [13] | [8] | [4] | [6]
active: [5] 4.83 µM | [9] 1.44 µM

CCCC(=NOCC)C1=C(O)CC(CC(C)SCC)CC1=O (stereo not drawn)
inactive: [1] | [14] | [10] | [13] | [8] | [4] | [6]
active: [5] 20 µM

COCC(C)N(C(=O)CCl)c1c(C)csc1C (stereo not drawn)
active: [1] 60.8 µM
inactive: [14] | [13] | [15] | [4]

COc1cc(Cl)c(OC)cc1Cl
inactive: [10] | [4] | [5] | [6]
active: [3] 0.598 µM | [9] 0.0752 µM

CCOP(=O)(OCC)Oc1nc(Cl)c(Cl)cc1Cl
active: [1] 0.485 µM
inactive: [14] | [13] | [8] | [15] | [4] | [5]

CCOc1nc(F)cc2nc(S(=O)(=O)Nc3c(Cl)cccc3Cl)nn12
active: [3] 6.27 µM | [7] 2.93 µM | [5] 3.13 µM | [9] 7.88 µM
inactive: [1] | [2] | [8] | [4] | [6]

Nc1c(Cl)c(F)nc(OCC(=O)O)c1Cl
active: [5] 0.0004 µM
inactive: [1] | [14] | [10] | [13] | [8] | [4]

Cn1c(-c2ccccc2)cc(-c2ccccc2)[n+]1C
inactive: [1] | [14] | [8]

COCC(=O)N(c1c(C)cccc1C)C(C)C(=O)OC (stereo not drawn)
inactive: [1] | [2] | [10] | [16] | [13] | [8] | [15] | [4] | [6]

N#Cc1c[nH]cc1-c1cccc2c1OC(F)(F)O2
inactive: [4] | [5]
active: [1] 4.19 µM

CCSC(=O)N1CCCCCC1
inactive: [1] | [11] | [10] | [16] | [4] | [6]
active: [5] 3.97 µM

CCN(CC)C(=O)C(C)Oc1cccc2ccccc12 (stereo not drawn)
active: [5] 3.72 µM | [9] 6.33 µM
inactive: [1] | [10] | [4] | [6]

COc1cc(OC)nc(NC(=O)NS(=O)(=O)c2ncccc2OCC(F)(F)F)n1
inactive: [1] | [11] | [10] | [6]
active: [5] 20 µM

CCOc1nc(C(Cl)(Cl)Cl)ns1
inactive: [1] | [14] | [8] | [4] | [5]
